Inconclusive results are not listed. Entries that show only a call come without a potency. Activity calls are given as the source filed them. Calls come from the whole dose curve; as a rule, active = well fitted inhibition curve with a large enough effect; inconclusive = small, poorly fitted or top-dose-only effect; inactive = no such curve, though single readings can be large or run the other way.
target: Retinaldehyde dehydrogenase 3 (Homo sapiens) (UniProt P47895); experiment: qHTS for Inhibitors of the Aldehyde Dehydrogenase Family (ALDH1A3) Primary screen (AID 2061315); settings: ALDH inhibition qHTS; series mostly up to 56 µM
Potency is the fitted concentration of half-maximal effect.

Row | SMILES | Potency
1 | N#Cc1c(-c2ccccc2C(F)(F)F)nc2ccccc2c1NCc1ccc(-c2ccnc(C(F)(F)F)c2)cc1 | inactive
2 | CC(=O)c1ccc(N2CCN(S(=O)(=O)c3ccc4[nH]c(=O)[nH]c4c3)CC2)cc1 | inactive
3 | CCOC(=O)c1[nH]c2c(c1C)CCC(c1ccco1)C2 (stereo not given) | inactive
4 | CC(C)(C)c1ccc(C(=O)Nc2ccc(-c3nc4ccccc4[nH]3)cc2)cc1 | inactive
5 | COc1ccccc1O[C@@H]1O[C@H](CO)[C@H](O)[C@H](O)[C@H]1O | inactive
6 | COc1ccnc(NCc2ccc(O)c3ncccc23)c1 | inactive
7 | C[C@H](NC(c1ccc(F)cc1)c1ccc2cccnc2c1O)c1ccccc1 (stereo not given in full) | inactive
8 | Cc1cc(C)nc(NC(=S)N2CCN(c3ccc4c(c3)OCO4)CC2)c1 | inactive
9 | Cc1cc(NS(=O)(=O)c2ccc(NS(=O)(=O)Cc3ccc(Cl)c(Cl)c3)cc2)no1 | inactive
10 | CN(C)c1cccc(-c2ncnc(N3CCC(C(N)=O)CC3)n2)c1 | inactive
11 | CS(=O)(=O)Nc1cccc(-c2cc(F)c(S(=O)(=O)N3CCN(S(=O)(=O)c4ccc5c(c4)OCCO5)CC3)cc2F)c1 | inactive
12 | FC(F)(F)c1ccccc1-c1nc(NCc2ccc(-c3ccc4c(c3)OCCO4)cc2)c2ccccc2n1 | inactive
13 | CC(=O)Nc1sc2c(c1-c1nc3ccccc3s1)CCN(C(C)=O)C2 | inactive
14 | Oc1ccc(CNc2ccc(F)cc2Cl)c2cccnc12 | inactive
15 | Cc1cc(C)nc(NC(=S)N2CCN(c3cncs3)CC2)c1 | inactive
16 | O=c1c(Nc2ccc(F)c(C(F)(F)F)c2)c(Nc2nnc(-c3ccncc3)s2)c1=O | inactive
17 | COc1ccnc(CS(=O)c2nc3cc(OC(F)F)ccc3[nH]2)c1OC (stereo not given) | 31.6 µM (active)
18 | CC(C)Oc1ccc(-c2csc(N3CCC(C(N)=O)CC3)n2)cc1 | inactive
19 | Cc1cc(C)nc(NC(=S)N2CCN(c3cccc4ccccc34)CC2)c1 | inactive
20 | COc1ccc(C2c3ccc(OCc4ccccc4)cc3Oc3ncn(CCN4CCOCC4)c(=N)c32)cc1OC (stereo not given) | inactive

Row | SMILES | Potency
21 | CS(=O)(=O)c1ccc(C(=O)OCC(=O)N2CCN(Cc3ccccc3)CC2)cc1[N+](=O)[O-] | inactive
22 | Cc1ccnc(NC(=S)N2CCN(c3ccc(F)cc3)CC2)c1 | inactive
23 | O=c1c2ccc(-c3cn[nH]c3)cc2nc2sc(Nc3ccc4c(c3)CCC4)nn12 | inactive
24 | O=S1(=O)N=C(Oc2ccc3ccccc3c2)c2ccccc21 | inactive
25 | NC(=O)C1CCN(c2nc(-c3ccc(OC(F)(F)F)cc3)cs2)CC1 | inactive
26 | Cn1ccc2cc(-c3csc(N4CCC(C(N)=O)CC4)n3)ccc21 | inactive
27 | CCCC(C)NC(=O)Cn1nc(-c2ccc(C)cc2)ccc1=O (stereo not given) | inactive
28 | c1ccc(-n2ccc(-c3nnc4n3CCCCC4)c2)cc1 | inactive
29 | CNc1cccc(S(=O)(=O)N2CCCN(S(=O)(=O)c3ccc4c(c3)OCCO4)CC2)c1 | inactive
30 | O=C(O)c1ccc(CSc2nnc(-c3cccc([S+](=O)([O-])N4CCCC4)c3)n2-c2ccccc2)cc1 | inactive
31 | NC(=O)C1CCN(c2nc(-c3ccc(Oc4ccccc4)cc3)cs2)CC1 | inactive
32 | O=C1CCCC2=C1C(c1ccn[nH]1)N=C(Nc1nc3ccccc3o1)N2 (stereo not given) | inactive
33 | Clc1nc(CN2CCOCC2)nc2sc3c(c12)CCC3 | inactive
34 | Cc1ccsc1CN(C)c1ncnc2ccc(-c3ccc(CO)o3)cc12 | inactive
35 | S=C(Nc1cc(Cl)ccn1)N1CCN(c2ccc(Cl)cc2Cl)CC1 | inactive
36 | O=[S+]([O-])(Nc1ccc2ccccc2c1)c1ccc(NCc2ccc(Cl)cc2O)cc1 | inactive
37 | CC(C)c1cccc(-n2cnc3cc(C(=O)N4CCCCC4)ccc32)c1 | inactive
38 | Cc1nc(CN(C)c2ncnc3cc(-c4ccc5c(c4)OCO5)ccc23)cs1 | inactive
39 | O=C(CN1C(=O)N/C(=C\c2cccn2-c2cccc(C(=O)O)c2)C1=O)Nc1ccc(Cl)cc1 | inactive
40 | C=C1C(=O)O[C@H]2C1[C@H](OC(=O)/C(=C/CO)COC(=O)/C(C)=C/CO)CC(=C)[C@@H]1CC(=O)[C@@H](C)[C@@H]12 (stereo not given in full) | inactive

Source: PubChem BioAssay (NCATS)
